A word on the inhibition: it is the drop in the measured response relative to a control, in per cent.

The structures appear in SMILES notation. “And” between values parts separate entries of the source, which are not always exact repeats. Equal entries are not always repeated. Hit rate of the full screen: of about 310,000 compounds, about 1,200 (0.39%) were called active. The list is a sample of the results. Measured potencies and affinities stand elsewhere. Unmarked numbers belong to inactive results. How the calls were made is not given here.

For this assay, the target named is Large T antigen (Simian virus 40) (UniProt P03070). Nature of the assay: SV40 large T antigen inhibitors, biochemical (AID 1903). To be noted: SV40 large T antigen ATPase/helicase inhibition assay; at 20 µM; stronger effect = higher value.
Chain of Large T antigen (Simian virus 40) (P03070 whole entry, looked up): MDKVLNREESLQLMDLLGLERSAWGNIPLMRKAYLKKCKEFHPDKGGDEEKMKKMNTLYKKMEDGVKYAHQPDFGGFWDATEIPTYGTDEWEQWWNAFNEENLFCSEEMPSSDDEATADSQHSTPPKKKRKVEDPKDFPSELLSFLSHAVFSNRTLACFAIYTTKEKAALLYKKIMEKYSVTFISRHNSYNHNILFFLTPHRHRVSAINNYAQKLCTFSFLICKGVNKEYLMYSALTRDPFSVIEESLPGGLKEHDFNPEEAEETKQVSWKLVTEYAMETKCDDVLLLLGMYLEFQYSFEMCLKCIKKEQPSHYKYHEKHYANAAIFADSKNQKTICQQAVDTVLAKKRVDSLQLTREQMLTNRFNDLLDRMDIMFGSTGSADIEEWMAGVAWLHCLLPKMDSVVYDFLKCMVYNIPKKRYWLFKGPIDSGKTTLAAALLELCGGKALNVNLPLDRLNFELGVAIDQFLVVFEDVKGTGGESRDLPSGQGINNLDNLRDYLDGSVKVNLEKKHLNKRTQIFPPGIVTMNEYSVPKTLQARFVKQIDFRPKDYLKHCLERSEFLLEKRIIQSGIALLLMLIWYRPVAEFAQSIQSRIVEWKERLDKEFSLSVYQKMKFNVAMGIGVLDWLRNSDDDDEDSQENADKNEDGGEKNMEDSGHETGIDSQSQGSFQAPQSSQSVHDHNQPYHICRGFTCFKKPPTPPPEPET
Take `CC1Cc2ccccc2N1CC(=O)Nc1ccc(N2CCOCC2)cc1` (configuration not stated): the inhibition was 27%.
Turning to `CC(Nc1ccc2c(c1)OCCO2)C(=O)N1c2ccccc2CC1C` (configuration not stated), the inhibition was 16.6%.
The result for `c1ccc(-c2ccc3c(c2)NC(C2Nc4cc(-c5ccccc5)ccc4O2)O3)cc1` (configuration not stated) reads 19.8%; that for `O=C1CCNc2ccc(-c3ccccc3)cc21`, 5.5%.
With `O=C1c2ccccc2C(=O)N1Cc1cc(Cl)c(O)c([N+](=O)[O-])c1` the figure was 6.24%; with `Nc1cccc2c1C(=O)N(Cc1cccc(Cl)c1)C2=O`, 1.68%; with `O=C(c1cccs1)N1CCCC(N2CCN(c3ccc(F)cc3)CC2)C1` (configuration not stated), 7.59%.
As for `Cn1c(=O)n(Cc2ccccc2F)c2ccccc21`, the inhibition was 9.44%.
For `Nc1nc(O)c(N=Nc2ccc(S(N)(=O)=O)cc2)c(=O)[nH]1`, the inhibition was -12.8%.
Turning to `NS(=O)(=O)c1ccc(N=Nc2ccc(O)c3ncccc23)cc1`, the inhibition was 13.3%.
For the molecule `COc1ccc2[nH]c(=O)c(CN(CCO)S(=O)(=O)c3ccc4c(c3)OCCO4)cc2c1`, the inhibition was -3.52%.
With `O=[N+]([O-])c1ccc(O)c2ncccc12` the figure was -8.5% and 12.1%; with `O=[N+]([O-])c1cc(Cl)c(O)c2ncccc12`, 14.7%.
The result for `COCc1cc(SC2CCCCC2)nc(C)n1` reads 10.5%; that for `O=C(CSc1nc2[nH]ncc2c(=O)[nH]1)Nc1nccs1`, 12.6%; that for `CCN(CC1CCCO1)C(=O)CCc1nnc(CCc2ccc(OC)cc2)o1` (configuration not stated), 0.66%.
The result for `O=C1CCC(=O)N1c1nc2nc(-c3ccccc3)cc(-c3ccccc3)n2n1` reads 3.94%; that for `Cc1ccc(S(=O)(=O)N2CCN(CC(=O)Nc3ccc(N4CCOCC4)cc3)CC2)cc1C`, 10.9%; that for `CC(=O)N1CCN(CC(=O)Nc2cc(S(=O)(=O)N3CCOCC3)ccc2C)CC1`, 10.5%.
As to `CN1CCN(CC(=O)Nc2cc(S(=O)(=O)N3CCOCC3)ccc2Cl)CC1`, the inhibition is 8.7%.
Regarding `O=S(=O)(c1ccc(NC(=S)N2CCN(c3ccccc3F)CC2)cc1)N1CCOCC1`, the inhibition was 11.6%.
With `O=C(CN1CCN(c2ccc(O)cc2)CC1)Nc1cc(S(=O)(=O)N2CCCCC2)ccc1Cl` the figure was 28.7%; with `COc1ccccc1N1CCN(C(=S)Nc2ccc(S(=O)(=O)N3CCOCC3)cc2)CC1`, -0.03%; with `CC(NC(=O)Cn1c(NCCO)nc2ccccc21)c1ccccc1` (configuration not stated), -0.56%.
The result for `CCOc1ccc(C(=O)NC(C(=O)NCc2ccccc2OC)C(C)C)cc1` (configuration not stated) reads 20.8%; that for `Cc1ccc(CNC(=O)c2ccccc2NC(=O)CN2CC(C)OC(C)C2)cc1` (configuration not stated), 2.54%.
`Cc1ccc(S(=O)(=O)N(C)C)cc1NC(=O)COC(=O)c1ccc2c(c1)NC(=O)CS2`: the inhibition is 2.57%.
The result for `CC(CN1CCCCC1)OC(=O)c1ccc(Cl)cc1` (configuration not stated) reads -0.49%.
As for `Cc1[nH]c2ccccc2c1-c1csc(NC(=O)CSCCO)n1`, the inhibition was 23.2%.
The result for `Cc1[nH]c2ccccc2c1-c1csc(NC(=O)CN2CCOCC2)n1` reads 35.5%; that for `Cc1ccc(CNC(=O)COC(=O)c2cc3c(s2)CCC(C)C3)cc1` (configuration not stated), 0.58%.
On to `C#CCOCCOCCOCCNc1nc(N2CCN(C(=O)Cn3cc(CCCN=C(N)N)nn3)CC2)nc(N2CCN(C(=O)[C@H](CCCCN)n3cc(CCCC)nn3)CC2)n1`, for which the inhibition was 10.3%.
For `O=C(NC1CC1)c1scc2c1OCCO2`, the inhibition is -3.94%.
With `COC(C(=O)Nc1ccc(NC(=O)C(OC)c2ccccc2)cc1)c1ccccc1` (configuration not stated) the figure was 0.71%; with `COc1cc(NC(=O)C/C(C)=N/NC(=O)C(OC)c2ccccc2)c(OC)cc1Cl` (configuration not stated), 7.44%; with `COc1ccc(CC(=O)N/N=C(\C)CC(=O)Nc2ccc3c(c2)OCCO3)cc1OC`, 8.47%.
The result for `COc1ccc(CNC(=O)C/C(C)=N/NC(=O)Cc2ccc(OC)c(OC)c2)cc1` reads 9.86%.
The result for `CC(=O)NC(C)Cc1cn(Cc2ccccc2)c2ccccc12` (configuration not stated) reads 19.1%.
In the case of `COC(=O)c1sc(NC(=O)c2cccc([N+](=O)[O-])c2)c(C(N)=O)c1C`, the inhibition is 9.65%.
With `Cc1ccccc1CNCCCSc1ncccn1` the figure was 11.1%; with `COc1ccc(CN2CCCCCC2)c(C)c1C`, 12.7%; with `CC(C)(C)c1cc2nc(N)nc(N)n2n1`, 8.32%.
On to `O=C(Nc1ccccc1Cl)c1ccc(COc2ccc3c(c2)CCC3)cc1`, for which the inhibition was 20.5%.
With `CN(C(=O)CC(NC(=O)c1ccccc1Cl)c1ccccc1)c1ccccc1` (configuration not stated) the figure was 12.8%.
The result for `COc1cc2cccc(OC)c(=O)c2c(O)c1OC` reads 2.12%.
As for `COc1cc2ccc3c(CCN(C)C)cc(OC)c(OC)c3c2cc1OC`, the inhibition was 6.37%.
With `CC(=O)Nc1ccc(S(=O)(=O)Oc2ccccc2N2CCCCC2)cc1`, the inhibition was 2.71%.
`COc1cc(/C=N/n2cnnc2)ccc1OC(=O)c1ccco1`: the inhibition is 24.8%.
With `COc1cc(/C=N/n2cnnc2)ccc1OC(=O)c1cccnc1` the figure was 27.4%.
Regarding `COc1ccc(/C=N/NC(=O)CC(=O)NCCc2ccccc2)cc1OC`, the inhibition is -5.15%.
On to `CCOc1ccc(/C=N\NC(=O)CC(=O)NCCc2ccccc2)cc1`, for which the inhibition was 4.85%.
The result for `CCOc1cc(/C=N/NC(=O)C(=O)N/N=C/c2ccc(O)c(OCC)c2)ccc1O` reads 8.63%; that for `COc1ccccc1/C=N/NC(=O)CC(=O)NCCc1ccccc1`, 9.39%; that for `Cc1ccc(/C=N\NC(=O)CC(=O)NCCc2ccccc2)cc1`, 7.24%.
In the case of `CCOc1cc(/C=N/NC(=O)C2CCCC2)ccc1O`, the inhibition is 36.2%.
Take `CC(Nc1c[nH]c(=O)[nH]c1=O)c1ccccc1` (configuration not stated): the inhibition was 28.4%.
With `N#CC1=C(N)N2C(=C(C#N)C13CCCCC3)SC1CCCCC12O` (configuration not stated) the figure was 2.16%.
The result for `CCc1cc(Cn2nc(-c3ccccc3)cc2C(=O)NCc2ccccc2OC)on1` reads 2.01%; that for `COc1ccccc1CC(NC(C)=O)C(=O)N1CCN(C(=O)Nc2ccccc2Cl)CC1` (configuration not stated), 11.4%.
With `Cc1ccc(NC(=O)c2ccc3nsnc3c2)c(C)c1`, the inhibition is 3.08%.
Consider `O=C(NC(C1CC1)C1CC1)C1CCC(=O)N(CCCN2CCCC2=O)C1` (configuration not stated), for which the inhibition is 8.58%.
With `FC(F)(F)c1cccc(Nc2nc(N3CCOCC3)nc(N3CCOCC3)n2)c1` the figure was 6.77%; with `COc1ccc(/C=C2\CCC(C3CCCC3)C2=O)c(OC)c1OC` (configuration not stated), 15.3%.
For the molecule `Cc1ccc(S(=O)(=O)Nc2ccc(Oc3cccnc3)nc2)cc1`, the inhibition was 9.11%.
Take `CC(=O)Nc1ccc(SC[C@H](c2ccccc2)N2CCN(CCc3ccccc3)CCC2=O)cc1`: the inhibition was 16.3%.
As to `COc1ccc(-c2nnc(-c3cc4ccccc4oc3=O)o2)cc1`, the inhibition is -1.16%.
Take `O=C(C1CCCN(Cc2cccc(Cl)c2)C1)N1CCCCC1` (configuration not stated): the inhibition is 2.11%.
With `COc1cc(SC)ccc1C(=O)Nc1ncc(Cl)cc1Cl` the figure was -2.54%; with `CNC(=S)N/N=C/c1cn(CCOc2ccc(OC)cc2)c2ccccc12`, 6.11%; with `Cc1c(CN(C)C)c2c(n1Cc1ccccc1)C(=O)c1ccccc1-2`, 2.92%.
As for `CCOc1cc(/C=N/n2c(C)nnc2C)ccc1O`, the inhibition is 27.2%.
With `CCOc1cc(/C=N/n2cnnc2)cc(Br)c1O` the figure was 23.3%; with `Clc1ccccc1Cn1nc(-c2ccccc2)nc1-c1ccccc1`, 1.23%; with `Cn1ccnc1SCC(=O)Nc1cc(C(F)(F)F)ccc1N1CCOCC1`, 7.01%.
The result for `COC(=O)c1ccc2c(=O)n(-c3ccc(OC)cc3)c(=S)[nH]c2c1` reads 6.42%; that for `O=C(COC(=O)CCC1CCCC1)NCc1ccc(Cl)cc1`, 17.3%; that for `COC(=O)c1cn(CCOc2ccccc2F)c2ccccc12`, 1.53%.
For the molecule `O=[N+]([O-])c1cn(Cc2ccc(Cl)cc2)cn1`, the inhibition was 1.06%.
The result for `Cc1cccc(N2C(=O)/C(=C\c3ccc(C(=O)O)cc3)c3ccccc3C2=O)c1` reads 36.5%; that for `CCOc1cc(/C=C2\C(=O)N(c3cccc(C(F)(F)F)c3)C(=O)c3ccccc32)ccc1O`, 9.18%; that for `CC(C)c1nnc(NC(=O)c2cccnc2)s1`, 2.86%.
With `O=C(Nc1ccccc1)NC1(C(=O)N2CCC(O)CC2)CCCCC1` the figure was 4.76%.
For `OC1CCN(C(=S)Nc2ccc(Oc3ccccc3)cc2)CC1`, the inhibition is -15.6%.
For the molecule `C/C(=N\NC(=O)C(C)Sc1ccccc1)C(C)(C)C` (configuration not stated), the inhibition was 17.5%.
The result for `OCCc1ccc(O)cc1` reads 27%.
With `CC(CCc1ccc(O)cc1)NCc1ccc(Br)cc1` (configuration not stated) the figure was 3.95%; with `N/C(=N\OC(=O)Cc1cccs1)c1cccc([N+](=O)[O-])c1`, 3.85%.
With `COc1cc(Br)c(C2C(C#N)=C(N)Oc3n[nH]c(-c4cccnc4)c32)cc1OC` (configuration not stated) the figure was 18.6%; with `COc1cc(OC)cc(C2C(C#N)=C(N)Oc3n[nH]c(-c4cccnc4)c32)c1` (configuration not stated), 16.8%.
Consider `COc1cc(OC)c2c(c1)C(=O)OC2OC` (configuration not stated), for which the inhibition is 2.96%.
The result for `CC(NC(=O)CS(=O)(=O)c1ccccc1)c1ccccc1` (configuration not stated) reads 25%; that for `COc1ccc(-c2cccc(C(=O)N3CCOCC3)c2)cc1`, 9.81%; that for `O=C(c1cccc(-c2ccc(O)cc2)c1)N1CCN(c2ccc(F)cc2)CC1`, 1.57%.
With `O=C(c1ccc2ccccc2c1)N1CCCC1` the figure was 0.92%.
With `O=C(c1ccc2ncsc2c1)N1CCCCC1` the figure was 18.2%.
Consider `O=C(c1ccc2ccccc2c1)N1CCN(c2ccccc2)CC1`, for which the inhibition was 10.3%.
The result for `O=C(c1ccc2ncsc2c1)N1CCN(c2ccccc2Cl)CC1` reads 11.3%.

Source of the values: PubChem BioAssay AID1903 (Southern Research Specialized Biocontainment Screening …, 2009).
